# According to PubChem BioAssay:
# Test: compound effects on differentiated 3T3-L1 adipocyte viability – cell-based, 3T3-L1 adipocytes, calcein-AM fluorescence, 48 h, basal, profiling panel (AID 1163); further: test concentration not given here
# Details: 3T3-L1 adipocytes viability, higher = more signal
row,SMILES,z-score
1,Cc1ccc(S[C@]2(C(=O)O)CC(=O)N(Cc3cc(C(F)(F)F)cc(C(F)(F)F)c3)[C@@H]2c2ccc(CO)cc2)cc1,-0.228
2,CC(C)Cc1ccc(CN2CC[C@@H](NC(=O)Nc3ccccc3)C2)cc1,-1.07
3,C=CC1c2cc(O)c(OC)cc2CCN1Cc1cc2c(cc1Br)OCO2 (stereo not given),1.28
4,O=C1O[C@H](c2ccccc2)[C@H](c2ccccc2)N2[C@H]1[C@@H](C(=O)N1CCN(c3ncccn3)CC1)[C@]1(C(=O)Nc3ccc(C#CC4(O)CCCCCC4)cc31)[C@H]2c1ccc(OCCO)cc1,1.11
5,COC(=O)C(CC#Cc1ccc2c(c1)[C@]1(C(=O)N2)[C@H](c2ccccc2OCCO)N2[C@H](c3ccccc3)[C@H](c3ccccc3)OC(=O)[C@H]2[C@@H]1C(=O)NC[C@H](O)c1ccccc1)C(=O)OC,-0.625
6,Cc1ccccc1C(O)C1C=CC2C(=O)N(C)C(=O)C2N1N(c1ccccc1)c1ccccc1 (stereo not given),-1.41
7,CCC[C@@H]1C[C@@]1(CCC)[C@@H](NC(=O)OCc1ccccc1)c1ccc(-c2ccccc2)cc1,-1.15
8,CN(C)C(=O)C1N=C(c2ccc(OCCCO)cc2)N(c2ccccc2)O1 (stereo not given),-0.214
9,O=C1O[C@H](c2ccccc2)[C@H](c2ccccc2)N2[C@H]1[C@@H](C(=O)O)[C@]1(C(=O)Nc3ccc(C#CC4=CCCCC4)cc31)[C@H]2c1ccc(O)cc1,-0.029
10,C=CCOC(=O)[C@H]1[C@@H]2C(=O)O[C@@H](c3ccccc3)[C@@H](c3ccccc3)N2[C@@H](c2ccc(OCCOC(=O)[C@H]3C[C@H]4C(=O)N[C@@H](CCCCNC(C)=O)C(=O)N4[C@H]3c3ccc(O)cc3)cc2)[C@]12C(=O)Nc1ccccc12,0.496
11,CN1C(=O)C2C=CC(C(O)c3cccc4ccccc34)N(N3CCCCC3)C2C1=O (stereo not given),-0.576
12,C=CCOC(=O)[C@H]1[C@@H]2C(=O)O[C@@H](c3ccccc3)[C@@H](c3ccccc3)N2[C@@H](c2ccc(OCCOC(=O)[C@@H]3C[C@@H]4C(=O)N5CCC[C@H]5C(=O)N4[C@@H]3c3ccc(O)cc3)cc2)[C@]12C(=O)Nc1ccc(I)cc12,0.276
13,O=C1C2C=CC(C(O)c3ccccc3)N(Nc3ccccc3F)C2C(=O)N1c1ccccc1 (stereo not given),-0.717
14,CN(C)c1ccc(C(O)C2C=CC3C(=O)N(c4ccccc4)C(=O)C3N2Nc2ccc([N+](=O)[O-])cc2)cc1 (stereo not given),-1.25
15,[N-]=[N+]=NCc1ccccc1[C@H]1OC(c2ccc(OCCCO)cc2)=N[C@@]1(CCS(=O)(=O)c1ccccc1)C(=O)N1CCCCC1,1.03
16,C=CCOC(=O)[C@H]1[C@@H]2C(=O)O[C@@H](c3ccccc3)[C@@H](c3ccccc3)N2[C@@H](c2ccc(OCCOC(=O)[C@@H]3C[C@@H]4C(=O)N[C@@H](CCCCNC(C)=O)C(=O)N4[C@@H]3c3ccc(O)cc3)cc2)[C@]12C(=O)Nc1ccc(I)cc12,0.522
17,COc1cc2c(cc1OC)CN(C(=O)[C@@H]1[C@H]3C(=O)O[C@H](c4ccccc4)[C@H](c4ccccc4)N3[C@H](c3ccc(OCCO)cc3)[C@@]13C(=O)Nc1ccc(C#CC4(O)CCCCCC4)cc13)CC2,1.72
18,C=C(/C(=C/C[C@H](OC(C)=O)c1ccccc1OCCO)c1cc(C(=O)OC)ccc1OC)C(C)C,1.77
19,CCOC(=O)C[C@H]1[C@H](OC(=O)c2cc3ccccc3oc2=O)[C@@H](NC(=O)c2ccc(-c3ccccc3)cc2)c2cc(OCCCO)ccc2N1C(=O)c1ccc2ccccc2n1,0.198
20,CN(C)CCCCNC(=O)[C@@H]1C[C@@H]2C(=O)N[C@@H](Cc3ccccc3)C(=O)N2[C@@H]1c1cccc(OCCO)c1,0.296
21,COc1ccc([Si](C)(C)[C@@H]2[C@@H](CCO)O[C@]3(C(=O)N(Cc4ccc(N5CCCCC5=O)cc4)c4ccccc43)[C@H]2C)cc1,-0.686
22,COCCOC(=O)N1C(=O)[C@@]2(c3cc(C#CC4=CCCCC4)ccc31)[C@H](c1ccccc1OCCO)N1[C@H](c3ccccc3)[C@H](c3ccccc3)OC(=O)[C@H]1[C@@H]2C(=O)Nc1nc2ccccc2s1,0.764
23,CCCCC(=C=CC[C@@H](O)c1ccccc1OCCO)C[C@@H](O)COCc1ccccc1,0.52
24,Cc1ccc(S[C@]2(C(=O)NCC(F)(F)F)CC(=O)N(Cc3ccccc3)[C@@H]2c2ccc(CO)cc2I)cc1,-0.649
25,O=C(NCC(F)(F)F)[C@@H]1c2ccccc2C(=O)N(Cc2cc(F)cc(C(F)(F)F)c2)[C@H]1c1ccc(CO)cc1,0.929
